# Laboratory results reported in the supplement of paper PMC3334620.
# The full ranking holds about 33,000 sequences; the median of “E-score (-0.5 to 0.5)” is about -0.012, and the highest 2% start at about 0.29. The sample as a whole holds a higher share of the highest values than the screen did.
# Target: T1, Ybr033w (UniProt P38073)
# T1 sequence: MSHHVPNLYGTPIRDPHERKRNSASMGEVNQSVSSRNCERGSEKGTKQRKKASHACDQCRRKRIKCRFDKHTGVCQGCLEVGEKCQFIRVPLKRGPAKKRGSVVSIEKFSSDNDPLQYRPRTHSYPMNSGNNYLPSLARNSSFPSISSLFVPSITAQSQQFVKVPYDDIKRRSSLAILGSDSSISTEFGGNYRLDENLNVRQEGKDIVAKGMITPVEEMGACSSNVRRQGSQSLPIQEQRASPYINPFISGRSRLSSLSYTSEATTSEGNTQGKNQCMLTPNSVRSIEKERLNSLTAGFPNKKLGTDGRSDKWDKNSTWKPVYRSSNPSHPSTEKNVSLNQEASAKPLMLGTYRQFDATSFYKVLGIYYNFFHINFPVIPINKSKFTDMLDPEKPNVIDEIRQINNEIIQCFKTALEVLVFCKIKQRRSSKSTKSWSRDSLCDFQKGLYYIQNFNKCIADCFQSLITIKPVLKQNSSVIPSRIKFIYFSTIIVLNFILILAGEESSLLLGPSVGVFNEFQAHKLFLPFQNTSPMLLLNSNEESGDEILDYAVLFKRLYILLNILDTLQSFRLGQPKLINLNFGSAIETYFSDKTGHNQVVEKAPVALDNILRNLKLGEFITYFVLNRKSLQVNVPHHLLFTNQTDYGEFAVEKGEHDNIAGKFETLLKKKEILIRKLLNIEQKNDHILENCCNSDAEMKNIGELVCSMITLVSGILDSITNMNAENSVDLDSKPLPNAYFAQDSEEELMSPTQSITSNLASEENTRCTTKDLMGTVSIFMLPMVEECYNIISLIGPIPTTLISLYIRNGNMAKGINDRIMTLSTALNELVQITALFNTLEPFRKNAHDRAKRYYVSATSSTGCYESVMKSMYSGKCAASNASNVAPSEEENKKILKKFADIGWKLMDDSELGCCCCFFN
# Experiment: PBM E-score (8-mer binding enrichment) (E-score (-0.5 to 0.5)); higher = stronger / more preferred TF binding
# Conditions: protein concentration: 200 nM; construct: GST-full length
# In short: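 Full-length yeast transcription factors or their DNA-binding domains, GST-tagged and expressed with PURExpress, were applied at about 100-200 nM to universal all-10-mer Agilent arrays. These arrays had been made double-stranded by primer extension on fresh or once-stripped slides. Detection used fluorescent anti-GST, normalisation used masliner, and E-scores for ungapped eight-base words pooled with reverse complements came from the Universal PBM Analysis Suite.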
row,Sequence,PBM E-score
1,ACAACTGT,0.106
2,AGTATTTA,0.301
3,AATTAATA,0.429
4,ACTAGTCG,-0.166
5,ATATATTA,0.306
6,AGAAGAAA,0.0907
7,TGTATACA,0.341
8,ACTAGGGA,-0.159
9,TACTAATA,0.185
10,TCCATCAA,0.312
11,GTTGTAGA,0.00414
12,ATTCAACG,0.114
13,AGCTAGAG,-0.0778
14,ATAAATAC,0.211
15,ATTAACCA,0.0788
16,GATTAAGC,0.104
17,CCGTTGCG,-0.192
18,AAATACTT,0.34
19,ATTGTCTA,0.144
20,ATATTACA,0.256
21,CAACCGAC,0.107
22,ATTGTGGA,0.153
23,AATTTTGC,0.142
24,AAAAATTC,0.228
25,AATAATTA,0.372

row,Sequence,PBM E-score
1,AAAGGATG,0.163
2,TAGGAACA,0.316
3,CTTTTACC,0.101
4,AAGTATAA,0.152
5,ACCGACAG,-0.135
6,AAACGTTC,0.0667
7,ATATTAAC,0.301
8,ACGACCAG,-0.158
9,GGTTCTGA,-0.0472
10,GAATTTCC,0.343
11,CGGAAATC,0.067
12,CTGTGTTA,-0.00531
13,AATTCTCC,0.293
14,CACCTCTC,-0.283
15,AAATATTG,0.274
16,ACTGAACC,0.00627
17,AAGTATAG,0.12
18,GTAAAGTA,0.174
19,CAATAAGC,0.0395
20,GTCCAGAA,-0.051
21,AGTTACCG,0.0592
22,GAAGGCCC,-0.223
23,ACAATTTA,0.225
24,ATAGTAGC,0.16
25,AGGAAATG,0.146

row,Sequence,PBM E-score
1,AAAATAAC,0.189
2,AGATTAAT,0.284
3,ACGCATTG,-0.0453
4,AGAGTAAA,0.0304
5,CAAATAGG,0.00709
6,AGAATATG,0.229
7,AATAGTAA,0.239
8,ATTAGATG,0.329
9,TTGGGAAA,0.294
10,AAAAAGTC,0.22
11,AAGATAAT,0.307
12,AGTGAATC,0.0239
13,CGGTGACG,-0.0845
14,ACTCGAAG,-0.242
15,CCAATTAA,0.215
16,AAGGGAGA,-0.166
17,AATTTAGT,0.241
18,AGGATTAA,0.361
19,TAAACTAA,0.271
20,GATGCTAC,0.0488
21,ATTAAGTG,0.167
22,GAATAAAC,0.142
23,AGAACTAG,-0.084
24,AGAATAAT,0.163
25,ACAGCACA,0.144

row,Sequence,PBM E-score
1,AGGATACT,-0.0125
2,GTACCATA,0.00958
3,ATTCTCCC,0.14
4,ATCTACGC,0.0459
5,ATAATCCA,0.327
6,AACCCTAG,-0.0236
7,CAGGGTGG,-0.234
8,ATTTACAC,0.00495
9,AGTCAAAT,0.188
10,AGATTATC,0.301
11,AAATATCC,0.273
12,AAAATTCA,0.359
13,AGTAGCTG,0.0396
14,TTAATTAA,0.241
15,ATGACAAC,0.111
16,ACAATCTC,0.0789
17,ACTAGATC,-0.0476
18,AATTGATG,0.309
19,ACAACCAG,0.102
20,TGAGCCCA,-0.0977
21,GATCGAGC,-0.00942
22,AAATTGTC,0.192
23,ACGGAATG,-0.153
24,CCTCGTAA,-0.0544
25,AAACTCAT,0.274

row,Sequence,PBM E-score
1,ATCAATAA,0.321
2,CTACAAAC,0.152
3,ACAATTAA,0.302
4,AGAAAATC,0.232
5,AAATCTCT,0.152
6,GTGGAATA,0.262
7,AGCACTAT,0.0398
8,CCTACTTC,-0.0544
9,CGGACAAA,0.297
10,AGGACAAA,0.17
11,AATTTCTA,0.209
12,AGCCCTCG,-0.314
13,AATTTTGT,0.215
14,CAGTTTGA,0.206
15,AATTCTGC,0.0888
16,TAGGAATA,0.194
17,CATCTGTA,-0.105
18,ATGGGGTG,-0.195
19,CGGTTCTA,0.0953
20,TTCCACAA,0.314
21,AGATGAAC,0.131
22,ATAATTCG,0.294
23,CACTTATA,0.176
24,CCTATTCG,-0.149
25,GCGAGGAA,0.125

row,Sequence,PBM E-score
1,GGCCACCC,-0.214
2,CTTCTTCC,0.0741
3,TTACCAAA,0.235
4,AACATCAA,0.319
5,ATGTGGAA,0.235
6,GTATAATA,0.207
7,AGGATGCA,-0.0489
8,ACTAATTA,0.281
9,AGTGGTTC,0.00899
10,GGTGAATA,0.127
11,CAATAATG,0.137
12,CTATCCAG,0.062
13,AGATCTTC,0.137
14,AGAACGTA,0.0159
15,GAAAAATA,0.397
16,GATCAATA,0.329
17,AAATTTCA,-0.0112
18,CGCTCATC,-0.0261
19,AATACTCG,0.22
20,CACTTTTC,0.255
21,CCGAATAG,0.0196
22,CGAATATA,0.156
23,AGGCGAGC,-0.174
24,CTTTTCCC,0.0333
25,AAGGAACA,0.283

row,Sequence,PBM E-score
1,CTTTGTGC,-0.00737
2,GGACACAA,0.163
3,GTTAACAA,0.0731
4,ATATTTTA,0.3
5,CTCATTTA,0.0742
6,ATTTCCCC,-0.0347
7,AAGATCCG,-0.0767
8,ATACGGTA,0.125
9,AGGAATAC,-0.131
10,GGGGAGGA,-0.205
11,ACCCTTCC,-0.0151
12,CCGGGTGC,-0.181
13,ACATGTTA,0.289
14,ATGACTGG,-0.17
15,CTCACGGC,-0.261
16,ATATAAAT,0.34
17,ACTTCCGA,-0.0181
18,TGAAAAAA,0.246
19,ACGGAACA,0.298
20,ACAGGTGA,0.0969
21,CGGAATAG,0.126
22,CACTAATA,0.0444
